Bioassay records: PubChem BioAssay, National Center for Advancing Translational Sciences (NCATS)
Only a selection was taken, and hits are over-represented in it overall.
AmpC inh detg: blocks E. coli AmpC beta-lactamase in detergent assay; P00811; AmpC hydrolysis of nitrocefin, absorbance 480 nm, 0.01% Triton; Potency, µM (highest dose often 114 µM), hits mostly inhibitors; hit rate 0.041% among 370,000; also: nearly all actives have a fitted effect of over 25% in size
Target sequence (P00811 whole entry, looked up): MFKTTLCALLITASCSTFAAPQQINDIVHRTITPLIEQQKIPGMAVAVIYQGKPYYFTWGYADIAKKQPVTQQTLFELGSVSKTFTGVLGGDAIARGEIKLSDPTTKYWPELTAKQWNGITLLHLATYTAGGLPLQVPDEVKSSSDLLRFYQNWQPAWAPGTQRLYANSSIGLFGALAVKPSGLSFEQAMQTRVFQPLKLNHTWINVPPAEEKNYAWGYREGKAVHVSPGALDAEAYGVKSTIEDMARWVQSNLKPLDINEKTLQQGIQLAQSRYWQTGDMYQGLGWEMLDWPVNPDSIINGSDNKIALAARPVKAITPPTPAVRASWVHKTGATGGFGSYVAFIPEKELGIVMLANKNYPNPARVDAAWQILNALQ
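AmpC (5.3 nM in the dispensed reagent) in 20 mM phosphate pH 7.0 with 0.01% (detergent screen) or 0.0001% Triton X-100 was preincubated with compounds for 15 min at room temperature. Nitrocefin was then added from an 800 uM solution, and hydrolysis was followed at 480 nm.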
Shiga toxin inh: blocks Shiga toxin action in Vero cells. hit rate 9.2% among 290,000. Vero cells, Shiga toxin protein synthesis inhibition reporter. inhibition, % at 38.7 µM; in the data active = inhibition mostly above about 28%, no sharp cut-off; inactive = mostly below about 43%
AmpC inh no detg: AmpC beta-lactamase inhibition without detergent; P00811; AmpC nitrocefin hydrolysis, absorbance 480 nm, 0.0001% Triton; Potency, µM (titrated, usually from 57.1 µM), most hits filed as inhibitors; hit rate 0.52% among 330,000; AID 485341; also: nearly all actives have a fitted effect of over 20% in size
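20 mM phosphate pH 7.0 + 0.01% (detergent screen) or 0.0001% Triton X-100; 5.3 nM AmpC reagent; cpd preinc 15 min RT; nitrocefin (800 uM stock) to start; A480 q20 s × 4 min; Activity was normalised to no-enzyme and no-compound control wells.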
CHX counter: counter-screen hit for Shiga toxin inhibitors, cycloheximide; cell reporter, cycloheximide protein synthesis inhibition counterscreen; max response, %; hit rate 12% among 300,000; in the data active = max response mostly above about 13%, no sharp cut-off; inactive = mostly below about 14%; also: read at 38.3 µM for the half of the compounds with a filed dose
NS1 inh: blocks influenza NS1 protein function. Potency, µM (series often up to 46.1 µM). hit rate 0.4% among 270,000. AID 2326; calls by dose curve; also: actives are rising curves; nearly all actives have a fitted effect of over 50% in size
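A cell-based growth assay was used: compounds that relieve NS1-induced slow growth of budding yeast raise OD600. Assay medium was yeast nitrogen base with ammonium sulphate and -URA supplement, pH 6.0, with 2% galactose.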
Large screens that a line does not name were inactive. Unless noted, calls follow the shape of the dose curve; as a rule, active = well fitted curve in the direction sought with a large enough effect; inconclusive = small, poorly fitted or top-dose-only effect, or another doubt; inactive = no such curve, though single readings can be large; an effect the other way counts as inactive or inconclusive.

Cc1ccc(S(=O)(=O)Nc2cccc(-c3ccc(N4CCCCCC4)nn3)c2)c(C)c1	AmpC inh detg inconclusive, Shiga toxin inh 88, CHX counter 42
Cc1cccc(NC(=O)c2ccc(C(=O)Nc3cccc(C)c3C)cc2)c1C	none (no result: Shiga toxin inh, AmpC inh no detg, CHX counter, NS1 inh)
COC(=O)[C@H]1C[C@H](O)CN1S(=O)(=O)c1ccc(Br)cc1F	none (no result: AmpC inh detg, Shiga toxin inh, CHX counter, NS1 inh)
O=C(O)c1ccc(-c2sc(Nc3ccccc3)n[n+]2-c2ccc(F)cc2)cc1	none
CNc1ncc(C(=O)c2ccc(F)cc2)s1	Shiga toxin inh 67, CHX counter 43
CS(=O)(=O)N1N=C(c2ccc(Br)cc2)CC1c1cccs1 (stereo unspecified)	AmpC inh detg inconclusive, Shiga toxin inh 48, CHX counter 32
Cn1c2ccccc2c2cc(/C=N/NC(=O)c3cc(O)ccc3O)ccc21	CHX counter 12
O=[N+]([O-])c1cccc(-c2nnc(SCc3cccnc3)o2)c1	CHX counter 13.0
COc1ccc(N=NC2=C(O)CC(C)(C)CC2=O)c(OC)c1	Shiga toxin inh 53
N#CC1=C(N)SC(N)=C(C#N)C1c1cccc(Oc2ccccc2)c1	AmpC inh no detg 25.1µM
O=c1c2[nH]c3ccc(Br)cc3c2ncn1Cc1ccncc1	none
Cn1c(NC(=O)c2ccc(F)cc2)nc2ccccc21	AmpC inh detg inconclusive, Shiga toxin inh 40, CHX counter 31
Cc1cc(C)c(-c2nc3ccccc3s2)[nH]1	Shiga toxin inh 96, CHX counter 32
COc1cccc(CN2CCNC(=O)C2CC(=O)NCCN2CCOCC2)c1OC (stereo unspecified)	none
Cc1ccccc1NC(=O)C(=O)Nc1ccccc1C	Shiga toxin inh 49, CHX counter 23
CCC1CCCCN1C(=O)CCS(=O)(=O)c1ccccc1 (stereo unspecified)	Shiga toxin inh 76, CHX counter 34
CCC(Sc1nc2ccncc2[nH]1)C(=O)Nc1cc(C)ccc1C (stereo unspecified)	none (no result: Shiga toxin inh, AmpC inh no detg, CHX counter, NS1 inh)
COc1ccc(NC(=O)c2sc3nc(-c4cccnc4)ccc3c2N)cc1	none
Cc1ccc2c(COC(=O)c3ccccc3OC(F)F)cc(=O)oc2c1	AmpC inh detg inconclusive, CHX counter 26
C=CCn1c(-c2ccccc2)n[nH]c1=S	none
O=C(COC(=O)c1cc(=O)[nH]c2ccccc12)Nc1ccc(F)cc1	none (no result: AmpC inh detg, Shiga toxin inh, CHX counter, NS1 inh)
O=C(CCCOc1ccccc1)N1CCc2ccccc2C1	Shiga toxin inh 85, CHX counter 39
Cc1nc(Nc2ccccc2)sc1C	Shiga toxin inh 71, CHX counter 46 (no result: NS1 inh)
CCOc1ccccc1N1CCN(C(=O)c2ccc3[nH]c4c(c3c2)CCCC4)CC1	none
CCOC(=O)Cc1csc(NC(=O)c2cccc(OC)c2)n1	CHX counter 12
COc1ccc(NC(=O)CN2C(=O)NC(C)(c3ccc(C)cc3)C2=O)c([N+](=O)[O-])c1 (stereo unspecified)	none
O=C(c1ccccc1)c1ccc(O)cc1O	none (no result: NS1 inh)
COc1ccccc1C(=O)Nc1ccc2c(C)cc(=O)oc2c1	Shiga toxin inh 106.9, CHX counter 35.1
O=C(NC1=NCCS1)c1cccc2ccccc12	CHX counter 26 (no result: NS1 inh)
O=C(COc1ccc(Cl)cc1Br)Nc1ccncc1	Shiga toxin inh 46.9, CHX counter 57.6
Cc1onc(-c2c(F)cccc2Cl)c1C(=O)Nc1cccc(S(=O)(=O)N2CCOCC2)c1	none (no result: AmpC inh detg, Shiga toxin inh, CHX counter, NS1 inh)
COc1ccc(CNC(=O)Cn2c(=O)n(CCC(=O)N3CCCCC3)c(=O)c3sccc32)cc1	AmpC inh detg inconclusive
COc1cccc(-c2csc(N3CCN(C(=O)Nc4ccc(Cl)cc4)CC3)n2)c1	Shiga toxin inh 45, CHX counter 28
CCSc1nnc(NC(=O)c2ccco2)s1	Shiga toxin inh 27, CHX counter 23
CNC(=O)c1ccc(-c2ccc(OC)cc2)s1	Shiga toxin inh 78, CHX counter 26
CCOc1ccc(NC(=O)C(C)Oc2ccc(C#N)cc2)cc1S(=O)(=O)N1CCCC1 (stereo unspecified)	none (no result: Shiga toxin inh, CHX counter, NS1 inh)
Fc1ccc(-c2cnn3c(-c4ccncc4)ccnc23)cc1	Shiga toxin inh 73, CHX counter 22 (no result: NS1 inh)
Cc1ccc(CNC(=O)c2ccc(OCC3CCCO3)cc2)cc1 (stereo unspecified)	AmpC inh detg inconclusive, CHX counter 15
O=C(/C=C/c1ccc([N+](=O)[O-])cc1)NCCc1ccccc1	none
CC(=O)Nc1nnc(SCc2cc(=O)c3cccc(Cl)c3[nH]2)s1	none (no result: Shiga toxin inh, AmpC inh no detg, CHX counter, NS1 inh)
CC(=O)Nc1ccccc1OCc1nnc(-c2ccccc2Cl)o1	none
COc1cccc(C(=O)/C=C/Nc2ccc(S(=O)(=O)Nc3cccc(C(C)=O)c3)cc2)c1	Shiga toxin inh 97, CHX counter 57
O=C1NC(=O)C(=Cc2ccc(-c3ccc(F)cc3O)o2)C(=O)N1	CHX counter 13.7
CC(C)COC(=O)Cn1nnc2sc(-c3ccccc3)cc2c1=O	none (no result: Shiga toxin inh, AmpC inh no detg, CHX counter, NS1 inh)
CCn1nc2cc(C(=O)NCCc3cccs3)ccc2c1OC	Shiga toxin inh 75, CHX counter 40
CN(Cc1c(C(=O)N/N=C/c2cccc(Cl)c2)nnn1-c1nonc1N)c1ccccc1	AmpC inh no detg 14.1µM
Cc1ccc(CSc2nc3cccnc3n2Cc2ccc(C(=O)NC3CCCCC3)cc2)cc1	none (no result: Shiga toxin inh, AmpC inh no detg, CHX counter, NS1 inh)
Cc1ccc(-n2[nH]c(C)c(C=Nc3cc(C)ccn3)c2=O)cc1	none
CN(C)c1ccc(-c2nnc(-c3cccs3)o2)cc1	none (no result: NS1 inh)
O=C(Nc1ccc(F)c(Cl)c1)Nc1c[nH]c(=O)[nH]c1=O	none (no result: Shiga toxin inh, AmpC inh no detg, CHX counter, NS1 inh)
Cn1cc(/C=C2\SC(=O)N(c3ccccc3)C2=O)c2ccccc21	CHX counter 19
Cc1cccc(S(=O)(=O)c2cn(C)c3cc(N4CCN(c5ccccc5)CC4)c(F)cc3c2=O)c1	none (no result: Shiga toxin inh, AmpC inh no detg, CHX counter, NS1 inh)
O=C1c2ccccc2NC2(CCCC2)N1N=C1CCCC1	Shiga toxin inh 74, CHX counter 29
COc1ccc(C2=NN(S(C)(=O)=O)C(c3cccs3)C2)cc1 (stereo unspecified)	Shiga toxin inh 60, CHX counter 41
O=C(CCCCCNC(=S)Nc1ccc(Cl)cc1)C[N+](=O)[O-]	AmpC inh no detg 20µM
O=C(Nc1ccc(Cl)cc1)N1CCC(c2nc(-c3cccs3)no2)CC1	Shiga toxin inh 49, CHX counter 24
CNC(=O)C(=O)N/N=C/c1ccc(Br)cc1	none
CSc1nc(Oc2ccc(C)cc2)cc(C(F)(F)F)n1	none
O=S(=O)(NCCc1csc2nc(-c3ccccc3)nn12)c1cccs1	none (no result: Shiga toxin inh, AmpC inh no detg, CHX counter, NS1 inh)
CC1(C)OCC(COC(=O)Nc2cccnc2)([N+](=O)[O-])CO1	none (no result: NS1 inh)
CNS(=O)(=O)c1ccc(NCC2COc3ccccc3O2)c([N+](=O)[O-])c1 (stereo unspecified)	CHX counter 16.4
COc1ccc(/C(N)=N/OC(=O)CC2CCCCC2)cc1OC	Shiga toxin inh 55.1, CHX counter 49.5
O=C(NCCC1CC1(Cl)Cl)c1ccc([N+](=O)[O-])cc1 (stereo unspecified)	CHX counter 24.6
